# Source: PubChem BioAssay (EPA / NIEHS)
# Several values for one entry are separate records, joined by “and”; a condition that tells them apart may be missing. Identical values can stand only once. Some structures have more than one record in an assay (separate samples or runs), and their calls can disagree. Activity calls are given as the source filed them. The calls were made as follows: active = hit-call score of the fitted dose curve at least 0.9, where 1 is the maximum; inactive = score below 0.9.
# Test: ATG_Oct_MLP_CIS: Attagene CIS-FACTORIAL HepG2 Assay for human Octamer-Binding Transcription Factor (Oct) (AID 2282993)
# Conditions: HepG2 Attagene cis-factorial Oct reporter, mRNA; actives raise or lower the signal
# Description: ATG_CIS is a cell-based, multiplexed-readout assay that uses HepG2, a human liver cell line, with measurements taken at 24 hours after chemical dosing in a 24-well plate.ATG_Oct_MLP_CIS is one of 52 assay component(s) measured or calculated from the ATG_CIS assay. It is designed to make measurements of mRNA induction, a form of inducible reporter, as detected with fluorescence intensity signals by Reverse transcription polymerase chain reaction (RT-PCR) and Capillary electrophoresis technology.Data from the assay component ATG_Oct_MLP_CIS was analyzed into 1 assay endpoint. This assay endpoint, ATG_Oct_MLP_CIS, was analyzed with bidirectional fitting relative to DMSO as the negative control and baseline of activity. Using a type of inducible reporter, measures of mRNA for gain or loss-of-signal activity can be used to understand the reporter gene at the transcription factor-level as they relate to the gene POU2F1. Furthermore, this assay endpoint can be referred to as a primary readout, because this assay has produced multiple assay endpoints where this one serves a reporter gene function. To generalize the intended target to other relatable targets, this assay endpoint is annotated to the dna binding intended target family, where the subfamily is POU domain protein.
# Human liver HepG2 cells are transiently transfected with multiple reporter transcription units (MRTUs) in 6-well plates using FuGene 6 reagent (Roche; 3 ml FuGene/1 mg DNA). The MRTU constructs are regulated by a cis-regulating element (promoter). […] A major difference between the CIS and TRANS system is that in CIS activities of endogenous TFs are measured, whereas the TRANS assay evaluates changes in activities of exogenous, chimeric NR-Gal4 proteins. […] At the end of 24 hour incubation, total RNA was isolated using TriZol reagent (Invitrogen). The isolated RNA is then reverse-transcribed using oligo(dT) primer and Mo-MLV reverse transcriptase (Invitrogen) with DNAse I (Ambion) treatment for 30 min. The one-tenth of the produced cDNA was amplified by PCR using Taq DNA polymerase (Invitrogen) and two reporter sequence-specific primers. The PCR products were fluorescently labeled by primer extension with 6-arboxyfluorescein (6-FAM) 5'-labeled reporter sequence-specific primer (2 min at 95 C, 20 s at 68 C and 10 min at 72 C) and these products were digested with 5U of HpaI (New England Biolabs) for 2h at 37 C. The fragments were purified using Qiaquick PCR columns (Qiagen), analyzed on an ABI 3130xL genetic analyzer (Applied Biosystems) with peak positions identified by using a set of X-rhodamine (ROX)-labeled MapMarker1000 molecular weight standards (BioVentures). The raw capillary electrophoresis data was processed using Attagraph software (Attagene).
SMILES,outcome,AC50
CCCOC(=O)c1ccc(C(=O)OCCC)nc1,inactive,
C=CCOC(Cn1ccnc1)c1ccc(Cl)cc1Cl (stereo not given),,3.55 µM (active)
N#CSCSc1nc2ccccc2s1,inactive,14.5 µM (active)
CCC(O)=C1C(=O)CC(C(=O)O)CC1=O (stereo not given),inactive,
CCCOC(=O)NCCCN(C)C,inactive,
CCCCOCCOCCOCc1cc2c(cc1CCC)OCO2,inactive,
O=C(c1ccccc1)C1CCCCC1,inactive,
CCOC(=O)[C@H](C)Oc1ccc(Oc2nc3ccc(Cl)cc3o2)cc1,inactive,
CCNc1nc(N)nc(Cl)n1,inactive,
CCCCC(CC)COC(=O)c1ccccc1C(=O)O (stereo not given),inactive,
c1ccc(Nc2ccccc2)cc1,inactive,50 µM (active)
CCN(Cc1c(F)cccc1Cl)c1c([N+](=O)[O-])cc(C(F)(F)F)cc1[N+](=O)[O-],inactive,
O=C(O)c1ccccc1,inactive,
CCOC(=O)COc1cc(-n2ncc(C(F)(F)F)c(C)c2=O)c(F)cc1Cl,inactive,
COC(=O)c1c(Cl)nn(C)c1S(=O)(=O)NC(=O)Nc1nc(OC)cc(OC)n1,inactive,
CC(C)(c1ccc(O)cc1)c1ccc(O)cc1,inactive,
CCOC(=O)C(C)Oc1ccc(Oc2nc3ccc(Cl)cc3o2)cc1 (stereo not given),inactive,
CC1(C)C(C=C(Cl)Cl)C1C(=O)OCc1cccc(Oc2ccccc2)c1 (stereo not given),inactive,

SMILES,outcome,AC50
CCCN(CCC)c1c([N+](=O)[O-])cc(C(F)(F)F)c(N)c1[N+](=O)[O-],,4.57 µM (active)
CCOC(=O)c1ccc(O)cc1,inactive,100 µM (active)
Cc1nn(C)c(Oc2ccccc2)c1C=NOCc1ccc(C(=O)OC(C)(C)C)cc1,,0.0401 µM (active)
COC(=O)c1ccccc1S(=O)(=O)NC(=O)Nc1nc(OC(F)F)cc(OC(F)F)n1,inactive,
CCN(CC)C(=O)c1cccc(C)c1,inactive,
O=C(Nc1ccc([N+](=O)[O-])cc1Cl)c1cc(Cl)ccc1O,,0.7 µM (active)
CCCCCCC(C)OC(=O)COc1nc(F)c(Cl)c(N)c1Cl (stereo not given),inactive,
COc1c(Cl)ccc(Cl)c1C(=O)O,inactive,
C#CCOC(=O)[C@@H](C)Oc1ccc(Oc2ncc(Cl)cc2F)cc1,inactive,
CCC(C)OC(=O)N1CCCCC1CCO (stereo not given),inactive,
CSC(=O)c1cccc2nnsc12,inactive,
O=C(O)C1(C(=O)Nc2ccc(Cl)cc2Cl)CC1,inactive,
COC(=O)c1ccc(CNS(C)(=O)=O)cc1S(=O)(=O)NC(=O)Nc1nc(OC)cc(OC)n1,inactive,
CN(C)C(=O)Nc1ccc(Cl)c(Cl)c1,,146 µM (active) and 30.3 µM (active)
COCCO,inactive,
C#C[C@]1(O)CC[C@H]2[C@@H]3CCC4=CC(=O)CC[C@@H]4[C@H]3CC[C@@]21CC,inactive,
CC(=O)S[C@@H]1CC2=CC(=O)CC[C@]2(C)[C@H]2CC[C@@]3(C)[C@@H](CC[C@@]34CCC(=O)O4)[C@H]12,inactive,15 µM (active)
CCCN(CCC)C(=O)SCC,inactive,
